Read-out in test [1]: Human Leukocyte Antigen - DR isotype (HLADR), HLA-DRA (gene 3122)
Nature of the test: BSK_CASM3C_HLADR: BioMAP Diversity Plus: CASM3C Assay for Human Leukocyte Antigen - DR isotype (HLADR) Biomarker Activity (AID 2283043).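 Further: cell-surface HLA-DR protein level quantified by ELISA.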 Particulars: primary human coronary artery smooth muscle cells; actives raise or lower the signal.

Read-out in test [2]: Macrophage colony-stimulating factor (MCSF), CSF1 (gene 1435)
Nature of the test: BSK_CASM3C_MCSF: BioMAP Diversity Plus: CASM3C Assay for Macrophage colony-stimulating factor (MCSF) Biomarker Activity (AID 2283044).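 Further: M-CSF protein amount quantified by ELISA after 24 h exposure.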 Conditions: primary human coronary artery smooth muscle cells; actives raise or lower the signal.

Read-out in test [3]: Low-density lipoprotein receptor (LDLR), LDLR (gene 3949)
Nature of the test: BSK_CASM3C_LDLR: BioMAP Diversity Plus: CASM3C Assay for Low-density lipoprotein receptor (LDLR) Biomarker Activity (AID 2283045).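 Further: LDLR protein level on the cell surface quantified by ELISA.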 Particulars: primary human coronary artery smooth muscle cells; actives raise or lower the signal.

Read-out in test [4]: Monocyte Chemoattractant Protein-1 (MCP1), CCL2 (gene 6347)
Briefly: BSK_CASM3C_MCP1: BioMAP Diversity Plus: CASM3C Assay for Monocyte Chemoattractant Protein-1 (MCP1) Biomarker Activity (AID 2283046).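 Further: MCP-1 level quantified by ELISA 24 h after dosing.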 Particulars: primary human coronary artery smooth muscle cells; actives raise or lower the signal.

A short description of test [5]: BSK_CASM3C_Proliferation: Cell Proliferation Assessment in the BioMAP Diversity Plus: CASM3C Assay (AID 2283047).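 Further: sulforhodamine B total protein stain as relative cell number at 560 nm; sub-confluent cells exposed 48 h before staining; fitted both ways against DMSO so gain or loss of cell number.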 Particulars: primary human coronary artery smooth muscle cells.
Read-out in test [6]: Monokine induced gamma interferon (MIG), CXCL9 (gene 4283)
Nature of the test: BSK_CASM3C_MIG: BioMAP Diversity Plus: CASM3C Assay for Monokine induced gamma interferon (MIG) Biomarker Activity (AID 2283048).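 Further: MIG protein level measured by ELISA.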 Particulars: primary human coronary artery smooth muscle cells; actives raise or lower the signal.

Read-out in test [7]: serum amyloid A (SAA), SAA1 (gene 6288)
Briefly: BSK_CASM3C_SAA: BioMAP Diversity Plus: CASM3C Assay for serum amyloid A (SAA) Biomarker Activity (AID 2283049).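 Further: SAA protein level quantified by ELISA.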 Conditions: primary human coronary artery smooth muscle cells; actives raise or lower the signal.

Test [8] can be described thus: BSK_CASM3C_SRB: Viability Assessment in the BioMAP Diversity Plus: CASM3C Assay (AID 2283050).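 Further: total protein by SRB staining as cytotoxicity measure in parallel cultures; cells exposed to compound for 24 h.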 Conditions: primary human coronary artery smooth muscle cells.
Read-out in test [9]: Thrombomodulin, THBD (gene 7056)
Nature of the test: BSK_CASM3C_Thrombomodulin: BioMAP Diversity Plus: CASM3C Assay for Thrombomodulin Biomarker Activity (AID 2283051).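 Further: thrombomodulin protein level measured by ELISA 24 h after dosing.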 Conditions: primary human coronary artery smooth muscle cells; actives raise or lower the signal.

Read-out in test [10]: Tissue Factor, F3 (gene 2152)
Briefly: BSK_CASM3C_TissueFactor: BioMAP Diversity Plus: CASM3C Assay for Tissue Factor Biomarker Activity (AID 2283052).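 Further: cell surface tissue factor protein level read by ELISA.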 Conditions: primary human coronary artery smooth muscle cells; actives raise or lower the signal.

Active and inactive are the calls of the source. How the source made its calls: active means hit-call score of the fitted dose curve at least 0.9, where 1 is the maximum; inactive means score below 0.9.

In the case of `OCCCCO`, the result in test [1], in test [2], in test [3], in [4], in test [5] and in test [6] was inactive. Also, the outcome in test [7], in test [8], in [9] and in test [10] was inactive.
With `CCC(C)(C#N)N=NC(C)(C#N)CC` (stereo not given), the outcome in test [1], in [3], in [4], in test [5], in test [6] and in test [7] was inactive. The result in test [8], in test [9] and in [10] was inactive. Further, the AC50 in test [2] is 0.016 µM (active).
Take `CCN(CC)C(=O)C(Cl)=C(C)OP(=O)(OC)OC`: the outcome in [1], in test [2], in test [3], in test [4], in [5] and in test [6] was inactive. For the same molecule, the result in test [7], in test [8], in test [9] and in test [10] was inactive.
Regarding `O=C(CCl)NCO`, the outcome in test [1], in [2], in test [3], in test [4], in test [5] and in test [6] was inactive. Moreover, the result in test [7], in test [8], in test [9] and in test [10] was inactive.
In the case of `Oc1cccc(-c2ccccc2)c1`, the result in [1], in [2], in [3], in test [6], in test [7] and in test [9] was inactive. Further, the AC50 in test [4] is 20 µM (active); in test [5], 34.4 µM (active); in test [8], 28.7 µM (active); in test [10], 20 µM (active).
Take `O=[N+]([O-])c1cccc2ccccc12`: the outcome in [1], in test [2], in test [3], in test [4], in test [5] and in test [6] was inactive. Further, the outcome in [7], in [8], in test [9] and in test [10] was inactive.
Turning to `C#CCOC(=O)/C=C(C)/C=C/CC(C)CCCC(C)C` (stereo not given), the AC50 was 3.97 µM (active) in test [1] and 4.03 µM (active) in test [10]. In addition, the outcome in test [2], in [3], in [4], in test [5], in [6] and in test [7] was inactive. The result in test [8] and in test [9] was inactive.
As to `Cc1ccccc1OP(=O)(Oc1ccccc1C)Oc1ccccc1C`, the concentration at half-maximal activity (AC50) was 32.9 µM (active) in test [1]; 29.4 µM (active) in test [2]; 24.3 µM (active) in test [4]; 24.3 µM (active) in [5]; 30.1 µM (active) in test [8]. The outcome in test [3], in test [6], in test [7], in test [9] and in test [10] was inactive.
For `Nc1ccc(N)cc1`, the outcome in test [1], in [2], in test [3], in test [4], in test [5] and in [6] was inactive. The outcome in [7], in test [8], in test [9] and in test [10] was inactive.
As to `O=C(O)COc1cc(Cl)c(Cl)cc1Cl`, the outcome in [1], in [2], in test [3], in [4], in test [5] and in test [6] was inactive. Moreover, the outcome in test [7], in [8] and in test [9] was inactive. Also, in test [10], the AC50 is 5.98 µM (active).
Consider `C[C@]12CC[C@@H](O)C[C@@H]1CC[C@@H]1[C@@H]2CC[C@]2(C)C(=O)CC[C@@H]12`, for which the outcome in [1], in test [2], in test [4], in test [5], in test [6] and in [7] was inactive. In addition, the result in test [8], in test [9] and in [10] was inactive. In addition, the AC50 in test [3] is 29 µM (active).
Regarding `CC(C)O.CC(C)O.OCCN(CCO)CCO.OCCN(CCO)CCO.[Ti]`, the outcome in test [1], in test [2], in test [3], in [4], in [5] and in [6] was inactive. The outcome in test [7], in test [8], in test [9] and in test [10] was inactive.
Regarding `O=C(Cc1ccccc1)OCCc1ccccc1`, the outcome in test [1], in [2], in test [3], in [4], in [5] and in test [6] was inactive. Besides, the outcome in test [7], in [8], in test [9] and in [10] was inactive.
As for `C=CC(Cl)CCl` (stereo not given), the result in test [1], in test [2], in test [3], in test [5], in test [6] and in test [7] was inactive. Further, the outcome in test [8], in test [9] and in test [10] was inactive. In addition, the AC50 in test [4] is 0.0777 µM (active).
For the molecule `CCOP(=S)(OCC)OP(=S)(OCC)OCC`, the result in [1], in test [2], in test [3], in [4], in test [6] and in [7] was inactive. Further, the outcome in [8], in [9] and in test [10] was inactive. In addition, the AC50 in [5] was 29 µM (active).
Consider `O=c1oc2ccccc2c(O)c1C(CC(O)c1ccc(-c2ccc(Br)cc2)cc1)c1ccccc1` (stereo not given), for which the AC50 in [1] is 4.99 µM (active); in test [2], 16.3 µM (active); in test [3] it was 19.1 µM (active); in test [4] it was 7.44 µM (active); in [5] it was 19.1 µM (active); in test [7], 99.8 nM (active). The AC50 in test [8] was 13.9 µM (active); in [10], 16.2 µM (active). Besides, the outcome in test [6] and in [9] was inactive.
For `CCCCN(CCCC)C(=S)[S-].CCCCN(CCCC)C(=S)[S-].[Ni+2]`, the outcome in test [1], in test [2], in [3], in test [4], in test [5] and in test [6] was inactive. For the same molecule, the result in test [7], in test [8], in test [9] and in [10] was inactive.

Usually AC50 stands for the concentration giving half of the maximal activity seen.

Values taken from PubChem BioAssay (EPA / NIEHS).
